The values below come from PubChem BioAssay (EPA / NIEHS).

Activity calls are given as the source filed them. Rule for the calls: active = hit-call score of the fitted dose curve at least 0.9, where 1 is the maximum; inactive = score below 0.9.

Assay [1] can be described thus: ATG_GLI_CIS: Attagene CIS-FACTORIAL HepG2 Assay for human Zinc Finger Protein GLI1 (AID 2282945). As to conditions: HepG2, Attagene cis-factorial reporter mRNA, GLI element; actives raise or lower the signal. Summed up:
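HepG2 cells transiently transfected with cis-promoter multiplexed reporter units report endogenous transcription factor activity. After 24 h chemical exposure, reporter mRNA was quantified by RT-PCR, 6-FAM labelling, HpaI digestion and capillary electrophoresis, with bidirectional fitting against DMSO.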

Assay [2] can be described thus: ATG_GRE_CIS: Attagene CIS-FACTORIAL HepG2 Assay for human Glucocorticoid Response Elements (GRE) (AID 2282947). The following applies: HepG2 GRE cis-reporter, Attagene multiplex mRNA; actives raise or lower the signal. Summed up: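 HepG2 cells transiently transfected with multiple cis-promoter reporter units measure endogenous TF activity; 24 h compound exposure. Reporter mRNA quantified by RT-PCR, FAM labelling, HpaI digestion and capillary electrophoresis; bidirectional fit vs DMSO baseline.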

Assay [3] is described as follows: ATG_ISRE_CIS: Attagene CIS-FACTORIAL HepG2 Assay for human Interferon Regulatory Factor 1 (IRF1) binding to an Interferon-Stimulated Response Element (ISRE) (AID 2282948). The following applies: HepG2 ISRE cis-reporter (Attagene), mRNA transcription readout; actives raise or lower the signal. Summed up: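 Transfected HepG2 (multiple reporter transcription units, cis elements) dosed 24 h. RNA → oligo(dT) RT → PCR → 6-FAM primer extension → HpaI → CE. DMSO = negative control/baseline.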

The nature of assay [4]: ATG_M_32_CIS: Attagene CIS-FACTORIAL HepG2 Assay for M32 Transcription Factor (Internal Marker) (AID 2282949).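 Note: background control marker of the multiplexed CIS panel rather than a real target.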 The following applies: HepG2 Attagene cis-factorial M32 reporter, mRNA; actives raise or lower the signal. Summed up: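 Internal background marker read-out: RT-PCR/capillary electrophoresis fluorescence of reporter transcripts from transiently transfected HepG2 cells after 24 h chemical exposure. Activity fitted bidirectionally relative to DMSO negative control.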

A short description of assay [5]: ATG_M_06_CIS: Attagene CIS-FACTORIAL HepG2 Assay for M06 Transcription Factor (Internal Marker) (AID 2282950). The following applies: HepG2 Attagene CIS-FACTORIAL M06 internal marker reporter; actives raise or lower the signal. Summed up:
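Terse: HepG2, transient MRTU transfection (FuGene 6), 24 h dosing; total RNA, oligo(dT) RT, PCR, FAM label, HpaI cut, capillary electrophoresis; bidirectional fit vs DMSO baseline; background-control endpoint.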

The target in assay [6] is Hypoxia-inducible factor 1-alpha (Homo sapiens) (UniProt Q16665). The assay can be described thus: ATG_HIF1a_CIS: Attagene CIS-FACTORIAL HepG2 Assay for human Hypoxia Inducible Factor 1 (HIF1A) (AID 2282951). The following applies: HepG2 Attagene cis-factorial HIF1a reporter transcription; actives raise or lower the signal. An outline of the steps:
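Endogenous-TF cis reporter readout, human HepG2 cells, 24 h incubation; mRNA detected via RT-PCR and capillary electrophoresis fluorescence; DMSO-normalised bidirectional fitting.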

Assay [7] has as its target Hepatocyte nuclear factor 6 (Homo sapiens) (UniProt Q9UBC0). Put plainly: ATG_HNF6_CIS: Attagene CIS-FACTORIAL HepG2 Assay for human Hepatocyte Nuclear Factor 6 (HNF6) (AID 2282952). The following applies: HepG2 Attagene cis-factorial HNF6 reporter transcription; actives raise or lower the signal. Summed up: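 HepG2 cells transiently transfected with cis-element-driven multiplexed reporter units measuring endogenous transcription factor activity. After 24 h exposure, reporter mRNA quantified by RT-PCR, FAM-labelled fragments and capillary electrophoresis; bidirectional fitting versus DMSO.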

Assay [8] deals with Heat shock factor protein 1 (Homo sapiens) (UniProt Q00613). The assay can be described thus: ATG_HSE_CIS: Attagene CIS-FACTORIAL HepG2 Assay for human Heat Shock Transcription Factor 1 (HSE) (AID 2282953). The following applies: HepG2 HSE cis-reporter, Attagene RNA transcription; actives raise or lower the signal. Summed up: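 Read-out: fluorescence of reporter-specific RT-PCR fragments separated by capillary electrophoresis. HepG2 carrying transfected cis-element reporter units; 24 h dosing; activity fitted in both directions relative to DMSO baseline.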
Chain of Heat shock factor protein 1 (Homo sapiens) (Q00613 whole entry, looked up, the tested form may be a part): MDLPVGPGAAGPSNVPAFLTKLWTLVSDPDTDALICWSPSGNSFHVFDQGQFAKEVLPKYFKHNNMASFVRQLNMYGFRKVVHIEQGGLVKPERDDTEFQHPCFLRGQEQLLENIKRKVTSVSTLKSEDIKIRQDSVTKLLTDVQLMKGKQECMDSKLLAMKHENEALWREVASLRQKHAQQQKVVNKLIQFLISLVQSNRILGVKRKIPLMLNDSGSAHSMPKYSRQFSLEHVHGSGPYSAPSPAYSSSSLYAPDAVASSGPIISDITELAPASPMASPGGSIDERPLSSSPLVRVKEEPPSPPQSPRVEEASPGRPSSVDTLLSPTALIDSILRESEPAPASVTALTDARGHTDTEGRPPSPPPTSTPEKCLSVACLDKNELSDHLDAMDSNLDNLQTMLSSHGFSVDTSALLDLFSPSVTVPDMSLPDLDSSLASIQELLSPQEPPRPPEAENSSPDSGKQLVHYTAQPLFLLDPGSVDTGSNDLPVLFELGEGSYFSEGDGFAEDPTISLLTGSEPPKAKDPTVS

Assay [9] in a line: ATG_MRE_CIS: Attagene CIS-FACTORIAL HepG2 Assay for human Metal Responsive Element (MRE) (AID 2282954). As to conditions: HepG2 MRE cis-reporter transcription, Attagene multiplex; actives raise or lower the signal. An outline of the steps: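 HepG2 cells transiently transfected with multiple cis-element reporter units measure endogenous MTF1-driven transcription. After 24 h compound exposure, reporter mRNA is quantified by RT-PCR with 6-FAM labelling, HpaI digestion and capillary electrophoresis; bidirectional fits versus DMSO.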

A short description of assay [10]: ATG_PBREM_CIS: Attagene CIS-FACTORIAL HepG2 Assay for human Phenobarbital-responsive Enhancer Module (PBREM) (AID 2282955). The following applies: HepG2 PBREM cis-reporter, Attagene multiplexed transcription; actives raise or lower the signal. Summed up: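 Readout: reporter mRNA, fluorescent RT-PCR fragments separated by capillary electrophoresis. System: HepG2 transiently transfected with cis-regulated reporter units. Exposure: 24 h. Analysis: bidirectional, DMSO baseline.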

The target of assay [11] is Paired box protein Pax-6 (Homo sapiens) (UniProt P26367). Put plainly: ATG_Pax6_CIS: Attagene CIS-FACTORIAL HepG2 Assay for human Paired Box 6 (PAX6) (AID 2282956). As to conditions: HepG2 CIS-FACTORIAL PAX6 reporter transcription, RNA readout; actives raise or lower the signal. Summed up: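 Transient MRTU transfection of HepG2 → compound exposure 24 h → TriZol RNA, oligo(dT) RT → PCR, 6-FAM primer extension, HpaI cut → capillary electrophoresis; activity fitted both directions against DMSO.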
Chain of Paired box protein Pax-6 (Homo sapiens) (P26367 whole entry, looked up): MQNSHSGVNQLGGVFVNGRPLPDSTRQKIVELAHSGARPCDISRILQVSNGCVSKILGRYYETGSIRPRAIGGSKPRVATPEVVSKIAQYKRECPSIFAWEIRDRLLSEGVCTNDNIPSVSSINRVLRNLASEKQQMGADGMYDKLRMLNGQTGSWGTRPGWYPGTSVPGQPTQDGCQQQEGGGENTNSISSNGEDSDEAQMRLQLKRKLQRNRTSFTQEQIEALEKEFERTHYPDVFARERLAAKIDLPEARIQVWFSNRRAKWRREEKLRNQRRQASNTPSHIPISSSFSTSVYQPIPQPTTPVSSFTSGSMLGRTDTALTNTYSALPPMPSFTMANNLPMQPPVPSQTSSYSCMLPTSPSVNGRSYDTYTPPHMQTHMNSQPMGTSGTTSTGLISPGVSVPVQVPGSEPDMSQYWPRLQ

Assay [12] in a line: ATG_PXRE_CIS: Attagene CIS-FACTORIAL HepG2 Assay for human Pregnane X Receptor Element (PXRE) (AID 2282957). As to conditions: HepG2 Attagene CIS-FACTORIAL PXRE reporter, mRNA; actives raise or lower the signal. Summed up:
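HepG2 cells transiently transfected with cis-element-driven multiplexed reporter units; after 24 h chemical exposure, reporter mRNA measured by RT-PCR, 6-FAM labelling, HpaI digestion and capillary electrophoresis. Bidirectional fitting relative to DMSO.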

Assay [13] can be described thus: ATG_PPRE_CIS: Attagene CIS-FACTORIAL HepG2 Assay for human Peroxisome Proliferator-activated Response Element (PPRE) (AID 2282958). As to conditions: HepG2 PPRE cis-element reporter, Attagene transcription factor profiling; actives raise or lower the signal. An outline of the steps:
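After human HepG2 hepatoma cells were transiently transfected with cis-promoter reporter constructs, they were exposed to test chemicals for 24 hours. Reporter RNA was then reverse-transcribed, PCR-amplified, FAM-labeled, HpaI-digested and quantified by capillary electrophoresis.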

Assay [14] is described as follows: ATG_RORE_CIS: Attagene CIS-FACTORIAL HepG2 Assay for human RAR-related Orphan Receptor Element (RORE) (AID 2282959). As to conditions: HepG2 Attagene cis-factorial RORE reporter, mRNA; actives raise or lower the signal. An outline of the steps:
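Measured here: transcript induction of a cis-regulated reporter in HepG2 cells transiently transfected via FuGene 6. After 24 h, RNA was processed by RT-PCR and fluorescent capillary electrophoresis; DMSO defined baseline activity.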

Assay [15] in a line: ATG_Sox_CIS: Attagene CIS-FACTORIAL HepG2 Assay for human SRY-box transcription factor (SOX) (AID 2282960). The following applies: HepG2 Attagene cis-factorial SOX reporter, mRNA; actives raise or lower the signal. Summed up:
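Using transiently transfected HepG2 cells, reporter transcription driven by cis elements was assessed 24 h after dosing. Signal was fluorescence of capillary-separated RT-PCR products, with DMSO defining baseline activity.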

The target of assay [16] is Transcription factor Sp1 (Homo sapiens) (UniProt P08047). The assay can be described thus: ATG_Sp1_CIS: Attagene CIS-FACTORIAL HepG2 Assay for human Specificity Protein 1 (Sp1) (AID 2282961). As to conditions: HepG2 Sp1 cis-reporter transcription, actives raise or lower the signal. An outline of the steps:
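After transient transfection of HepG2 cells with cis-promoter reporter units and 24 h chemical treatment, reporter transcripts were quantified by RT-PCR and capillary electrophoresis fluorescence. Gain- and loss-of-signal fitted against DMSO.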

A short description of assay [17]: ATG_SREBP_CIS: Attagene CIS-FACTORIAL HepG2 Assay for human Sterol Regulatory Element Binding (SREBP) (AID 2282962). As to conditions: HepG2 Attagene cis-factorial SREBP reporter, mRNA; actives raise or lower the signal. Summed up:
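Transfected HepG2 (cis-regulated reporter library, endogenous TFs) → compound 24 h → total RNA → oligo(dT) RT → reporter-specific PCR → FAM primer extension, HpaI cut → CE fluorescence. Fit bidirectional vs DMSO.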

Assay [18] addresses Signal transducer and activator of transcription 3 (Homo sapiens) (UniProt P40763). The assay can be described thus: ATG_STAT3_CIS: Attagene CIS-FACTORIAL HepG2 Assay for human Signal Transducer and Activator of Transcription 3 (STAT3) (AID 2282963). The following applies: HepG2, Attagene cis-factorial STAT3 reporter transcription; actives raise or lower the signal. An outline of the steps: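 HepG2 cells transiently transfected with cis-element-driven multiple reporter transcription units; after 24 h chemical exposure, reporter mRNA measured by RT-PCR, 6-FAM primer-extension labelling, HpaI digestion and capillary electrophoresis. Bidirectional fitting versus DMSO baseline.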

Assay [19] in a line: ATG_TA_CIS: Attagene CIS-FACTORIAL HepG2 Assay for human TA Basal Promoter (AID 2282964). As to conditions: HepG2 Attagene CIS-factorial TA basal promoter reporter; actives raise or lower the signal. Summed up: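 Transfected HepG2, 24 h compound exposure; RNA → RT-PCR → FAM primer extension → HpaI cut → CE fluorescence. Gain/loss-of-signal fitted against DMSO negative control. Background-control readout.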

Assay [20] is described as follows: ATG_TCF_b_cat_CIS: Attagene CIS-FACTORIAL HepG2 Assay for human T-Cell-Factor with beta-catenin (TCF/b-cat) (AID 2282965). The following applies: HepG2 TCF/beta-catenin cis-reporter transcription, actives raise or lower the signal. Summed up:
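HepG2 cells transiently transfected with multiple cis-promoter-regulated reporter transcription units, so endogenous transcription factor activity is measured. Reporter mRNA read 24 hours after dosing by RT-PCR, fluorescent labelling and capillary electrophoresis; bidirectional fitting against DMSO.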

Chain of Signal transducer and activator of transcription 3 (Homo sapiens) (P40763 whole entry, looked up): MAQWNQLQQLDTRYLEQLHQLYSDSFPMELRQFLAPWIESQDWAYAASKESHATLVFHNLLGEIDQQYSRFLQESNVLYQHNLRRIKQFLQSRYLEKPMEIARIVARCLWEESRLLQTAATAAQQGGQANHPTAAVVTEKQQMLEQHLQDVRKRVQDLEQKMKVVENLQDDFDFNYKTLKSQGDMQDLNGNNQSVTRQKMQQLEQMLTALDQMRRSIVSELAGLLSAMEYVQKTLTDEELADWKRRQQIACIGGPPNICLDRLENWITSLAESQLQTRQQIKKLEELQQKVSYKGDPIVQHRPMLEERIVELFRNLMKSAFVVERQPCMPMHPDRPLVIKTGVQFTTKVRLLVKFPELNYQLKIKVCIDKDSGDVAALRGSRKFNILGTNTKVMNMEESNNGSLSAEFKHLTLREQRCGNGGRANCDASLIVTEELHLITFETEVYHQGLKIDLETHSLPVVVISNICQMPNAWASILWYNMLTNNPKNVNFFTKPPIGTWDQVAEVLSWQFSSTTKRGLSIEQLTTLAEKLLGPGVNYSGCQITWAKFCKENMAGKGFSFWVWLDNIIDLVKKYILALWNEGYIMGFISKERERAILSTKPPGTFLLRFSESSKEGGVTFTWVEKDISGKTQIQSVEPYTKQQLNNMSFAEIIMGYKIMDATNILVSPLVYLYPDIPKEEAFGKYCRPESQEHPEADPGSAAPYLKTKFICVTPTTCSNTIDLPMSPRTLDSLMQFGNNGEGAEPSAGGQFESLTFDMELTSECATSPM
Chain of Hepatocyte nuclear factor 6 (Homo sapiens) (Q9UBC0 whole entry, looked up, the tested form may be a part): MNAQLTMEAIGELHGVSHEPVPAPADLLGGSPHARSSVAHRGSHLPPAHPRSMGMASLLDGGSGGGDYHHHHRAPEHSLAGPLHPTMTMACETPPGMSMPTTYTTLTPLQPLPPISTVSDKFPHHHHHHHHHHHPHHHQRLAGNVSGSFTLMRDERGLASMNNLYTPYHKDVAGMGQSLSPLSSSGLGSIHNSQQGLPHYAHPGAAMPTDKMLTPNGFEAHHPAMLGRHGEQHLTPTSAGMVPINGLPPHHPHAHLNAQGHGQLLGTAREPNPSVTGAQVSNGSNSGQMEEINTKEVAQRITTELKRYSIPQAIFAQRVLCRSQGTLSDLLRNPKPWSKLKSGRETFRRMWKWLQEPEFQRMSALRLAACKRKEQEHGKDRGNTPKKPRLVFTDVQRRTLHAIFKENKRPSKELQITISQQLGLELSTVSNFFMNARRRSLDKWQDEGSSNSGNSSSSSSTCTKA
Chain of Transcription factor Sp1 (Homo sapiens) (P08047 whole entry, looked up): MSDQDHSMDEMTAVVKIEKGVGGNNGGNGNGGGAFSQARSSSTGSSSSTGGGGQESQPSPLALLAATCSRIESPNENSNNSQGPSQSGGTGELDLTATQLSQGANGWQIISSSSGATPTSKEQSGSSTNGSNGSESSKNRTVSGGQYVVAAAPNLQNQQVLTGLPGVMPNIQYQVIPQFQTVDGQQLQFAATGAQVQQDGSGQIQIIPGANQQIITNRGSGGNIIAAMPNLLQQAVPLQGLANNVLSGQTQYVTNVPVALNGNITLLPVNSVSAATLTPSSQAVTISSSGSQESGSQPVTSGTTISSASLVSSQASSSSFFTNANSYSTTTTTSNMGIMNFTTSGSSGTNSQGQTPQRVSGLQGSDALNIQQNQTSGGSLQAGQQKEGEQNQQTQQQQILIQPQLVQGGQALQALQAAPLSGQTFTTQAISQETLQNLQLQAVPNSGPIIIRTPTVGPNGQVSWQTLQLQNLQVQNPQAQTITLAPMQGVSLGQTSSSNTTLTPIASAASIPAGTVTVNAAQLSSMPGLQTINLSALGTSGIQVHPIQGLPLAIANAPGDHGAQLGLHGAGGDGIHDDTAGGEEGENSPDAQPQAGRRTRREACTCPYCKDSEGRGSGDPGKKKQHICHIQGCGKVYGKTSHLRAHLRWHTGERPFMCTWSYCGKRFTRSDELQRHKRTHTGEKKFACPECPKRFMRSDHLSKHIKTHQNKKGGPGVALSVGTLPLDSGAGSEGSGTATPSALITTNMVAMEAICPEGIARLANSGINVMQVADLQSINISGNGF
Chain of Hypoxia-inducible factor 1-alpha (Homo sapiens) (Q16665 whole entry, looked up): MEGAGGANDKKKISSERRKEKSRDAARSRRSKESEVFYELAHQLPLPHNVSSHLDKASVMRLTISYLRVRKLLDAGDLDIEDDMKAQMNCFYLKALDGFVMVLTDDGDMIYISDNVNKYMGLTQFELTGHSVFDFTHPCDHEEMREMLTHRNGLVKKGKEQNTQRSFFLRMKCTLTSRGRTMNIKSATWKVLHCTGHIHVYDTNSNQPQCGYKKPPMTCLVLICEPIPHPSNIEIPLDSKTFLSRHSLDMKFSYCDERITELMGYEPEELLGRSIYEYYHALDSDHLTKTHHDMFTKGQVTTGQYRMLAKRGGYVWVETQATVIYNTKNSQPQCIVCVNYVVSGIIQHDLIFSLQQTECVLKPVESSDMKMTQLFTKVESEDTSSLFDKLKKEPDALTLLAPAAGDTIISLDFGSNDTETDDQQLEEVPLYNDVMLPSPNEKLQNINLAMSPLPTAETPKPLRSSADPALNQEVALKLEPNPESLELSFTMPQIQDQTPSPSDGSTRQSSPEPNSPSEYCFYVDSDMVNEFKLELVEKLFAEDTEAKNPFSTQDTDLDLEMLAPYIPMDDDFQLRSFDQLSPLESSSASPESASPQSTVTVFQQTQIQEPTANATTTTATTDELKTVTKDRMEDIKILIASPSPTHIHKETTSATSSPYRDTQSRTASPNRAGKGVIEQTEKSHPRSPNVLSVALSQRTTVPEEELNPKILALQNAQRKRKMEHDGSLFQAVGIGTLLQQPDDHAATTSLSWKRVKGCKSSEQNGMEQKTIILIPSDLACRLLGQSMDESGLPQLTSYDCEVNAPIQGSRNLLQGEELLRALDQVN

Consider `Cc1cc(C)nc(NC(=O)NS(=O)(=O)c2ccccc2C(=O)OC2COC2)n1`, for which the outcome in [1], in [2], in assay [3], in assay [4], in [5] and in [6] was inactive. The compound was called inactive in [7], in [10], in assay [11], in assay [12], in [13] and in assay [14]. Besides, the compound was called inactive in assay [15], in assay [16], in assay [18], in assay [19] and in assay [20]. The AC50 (in general, the concentration at which the activity in the assay is half-maximal) in [8] is 76.2 µM (active); in assay [9] it was 80.5 µM (active); in assay [17], 81.9 µM (active).

`CCC(C)(C)C(=O)OC1=C(c2ccc(Cl)cc2Cl)C(=O)OC12CCCCC2`: the call in assay [1], in [2], in [3], in assay [4], in assay [5] and in assay [6] was inactive. In addition, the compound was called inactive in assay [7], in assay [8], in [9], in assay [10], in [11] and in assay [12]. The result in [13], in assay [14], in [15], in [16], in [17] and in [18] was inactive. For the same compound, the result in assay [19] and in assay [20] was inactive.

Consider `COC(=O)c1ccccc1S(=O)(=O)NC(=O)N(C)c1nc(C)nc(OC)n1`, for which the result in assay [1], in assay [2], in assay [3], in assay [4], in assay [5] and in assay [6] was inactive. Further, the outcome in assay [7], in [8], in [9], in [10], in assay [11] and in assay [13] was inactive. The result in [15], in [16], in assay [17], in assay [18], in assay [19] and in assay [20] was inactive. The AC50 in [12] is 64.7 µM (active).
